Test results: PubChem BioAssay AID1645849 (National Center for Advancing Translational Sciences (NCATS), 2021)
Inconclusive results are not listed. Values without a mark were called inactive. Activity calls are given as the source filed them. Calls follow the shape of the dose curve; as a rule, active = well fitted inhibition curve with a large enough effect in the repeat runs; inconclusive = weak or mixed curves; inactive = no such curve, though single readings can be large or run the other way.

Experiment: Comparison of Janus kinase inhibitors to block the type I interferon pathway in human skeletal muscle cells: JAK inhibition assay
Conditions: IFN pathway HiBiT reporter; series mostly up to 45.9 µM; activity change, negative = inhibition: at the top concentration
Description: Assay Submitter: Travis B. Kinder Ph.D.
National Center for Advancing Translational Sciences (NCATS)
The family of Janus kinases (JAK1, JAK2, JAK3, TYK2) mediate signal transduction from cytokine receptors through phosphorylation and activation of intracellular signaling pathways and transcription factors. Small molecule antagonists of JAKs (jakinibs) have been developed with varying selectivity for the use in malignancies and immune regulation. […] We have assayed a library of 48 jakinibs for their ability to inhibit the JAK1/TYK2-dependent type I interferon (IFN) - major histocompatibility complex (MHC) class I pathway in human skeletal muscle cells genome-engineered to fuse a pro-luminescent HiBiT peptide to endogenous MHC class I.
The assay utilized CRISPR/Cas9 genome-engineered immortalized human myoblasts, C25cl48, where a pro-luminescent reporter HiBit was fused to the C-terminus of endogenous MHC class I allele HLA-B*08:01 (HLA-B HiBit myoblasts) (Kinder et al., 2020). HiBit is an 11 amino acid fragment of NanoLuc luminescent reporter (Promega Corporation), and when complexed to the larger LgBit fragment, the reconstituted enzyme produces light in the presence of furimazine substrate. Briefly, HLA-B HiBit myoblasts were plated into 1536-well plates, treated with 4.0 ng/ml human IFN-beta and 48 jakinibs in an 11-point, 1:3 titration with a high final concentration of 46 uM. After 24 hrs of treatment, cells were assayed by Nano-Glo HiBiT Lytic Detection System (Promega) and luminescence measured by a ViewLux 1430 Ultra HTS (Perkin Elmer).
Kinder TB, Dranchak PK, Inglese J. High-Throughput Screening to Identify Inhibitors of the Type I Interferon-Major Histocompatibility Complex Class I Pathway in Skeletal Muscle. ACS Chem Biol. 2020 Jul 17;15(7):1974-1986. doi: 10.1021/acschembio.0c00343
PROTOCOL TABLE (as described by Inglese et al., 2007)
SEQUENCE No. (e.g., 1, 2, 3, etc.); PARAMETER (e.g., Cells, Incubation, Reagent, etc.); VALUE; DESCRIPTION
1a; Cells; 5 uL; Seed 250 cells/well with a Multidrop Combi (Thermo Scientific) into two Greiner 1536 well white/solid bottom, high base, TC plates (789173-F) in 5 ul/well of growth medium (GM) without dexamethasone into columns 1+2
1b; Cells; 5 uL; Seed 250 cells/well with a Multidrop Combi (Thermo Scientific) into two Greiner 1536 well white/solid bottom, high base, TC plates (789173-F) in 5 ul/well of GM without dexamethasone + 4 ng/ml IFN-beta into columns 3 - 48. Add metal lids with gas-exchange holes
2; Incubate; 30 min; Incubate at 37C, 5% CO2, 95% RH
3; Compounds; 23 nl; Transfer DMSO control and library compounds in DMSO with Pin Tool (Wako)
4; Incubate; 24 hrs; Incubate at 37C, 5% CO2, 95% RH
5; Dispense; 2.5 ul; Add HiBit lytic reagent with a BioRAPTR FRD (Beckman Coulter)
6; Incubate; 10 min; Incubate in the dark at ambient temperature for lysis
7; Detector; 5 sec; Measure luminescence with ViewLux 1430 Ultra HTS (Perkin Elmer). Settings: Exposure = 5 sec, Gain = High, Speed = Slow, Binning = 2X
NOTES (numbers refer to sequence above)
1; HLA-B HiBit myoblasts cultured in GM - 4:1 ratio DMEM Glutamax (Thermo Fisher, 10566) : M199 (Thermo Fisher, 11150), 10% FBS (Hyclone Standard), 1% Pen/Strep, 50 ug/ml fetuin, 10 ng/ml hEGF, 1 ng/ml bhFGF, 10 ug/ml insulin, 0.4 ug/ml dexamethasone (supplements from Promocell, C-39360). […] Recombinant human IFN-beta (Peprotech, 300-02BC) was reconstituted in water, diluted in GM, and aliquots stored at -80C until day of use.
3; Control plate contained DMSO in columns 1 and 4, digitonin (Sigma, D141) cytotoxicity control in DMSO at 20 mM in column 2, and ruxolitinib (Selleckchem, S1378) inhibitor control in DMSO 16-point, 1:2 titration, high concentration = 17 mM in column 3. Digitonin and ruxolitinib stocks were reconstituted at 20 and 50 mM in DMSO and aliquots stored at -20C. Forty-eight compounds were added in an 11-point, 1:3 titration with a high final concentration of 46 uM by Pintool (Wako) from one library plates and one DMSO control plate
[…]

Compound	Potency	activity change, negative = inhibition [%]
Cc1cc(Nc2nc(N[C@@H](C)c3ncc(F)cn3)ncc2Cl)n[nH]1	1.47 µM (active)	
NC(=O)c1nc(-c2c(F)cccc2Cl)oc1Nc1ccc(C(=O)N2CCOCC2)cc1	5.23 µM (active)	
CC(=O)Nc1cc(Oc2ccc3c(nc(Nc4ccc(F)cc4F)n3C)c2C)ccn1	0.37 µM (active)	
CC(C)N(CCC(=O)c1ccc2ccccc2c1)Cc1ccccc1	14.2 µM (active)	
O=C(Nc1nc2cccc(-c3ccc(CN4CCS(=O)(=O)CC4)cc3)n2n1)C1CC1	15.3 µM (active)	
[2H]C([2H])([2H])NC(=O)c1nnc(NC(=O)C2CC2)cc1Nc1cccc(-c2ncn(C)n2)c1OC	0.0711 µM (active)	
CC(C)(C)c1nc2c3cc[nH]c(=O)c3c3cc(F)ccc3c2[nH]1	1.26 µM (active)	
COc1nsc(NC(=O)N2C[C@H]3CC(N(C)c4ncnc5[nH]ccc45)C[C@H]3C2)n1 (some centres undefined)	0.432 µM (active)	
CCC[C@H](NC(=O)/C(C#N)=C/c1cccc(Br)n1)c1ccccc1	7.39 µM (active)	
CC[C@@](C)(Nc1ccnc(-c2c[nH]c3ncccc23)n1)C(=O)NCC(F)(F)F	8.29 µM (active)	
Cc1oncc1C(=O)Nc1ccc(C(F)(F)F)cc1	17.2 µM (active)	
Cc1cnc(Nc2cccc(CN3CCOCC3)c2)nc1Nc1cccc(S(=O)(=O)NC(C)(C)C)c1	10 µM (active)	
O=C(Nc1ccnc(NC(=O)C2CC2)c1)c1c(Cl)cccc1Cl	4.48 µM (active)	
COc1cc2ncnc(Nc3ccc(O)cc3)c2cc1OC		-22.8
C1=C/COCc2cc(ccc2OCCN2CCCC2)Nc2nccc(n2)-c2cccc(c2)COC/1	2.16 µM (active)	
Cc1cc(Nc2cc(CN3CCOCC3)c3nc(C)c(Cc4ccc(Cl)cc4F)n3n2)n[nH]1	14.2 µM (active)	
N#CCC1(n2cc(-c3ncnc4[nH]ccc34)cn2)CN(C2CCN(C(=O)c3ccnc(C(F)(F)F)c3F)CC2)C1	0.861 µM (active)	
N#CCNC(=O)c1ccc(-c2ccnc(Nc3ccc(N4CCOCC4)cc3)n2)cc1	4.48 µM (active)	
Cc1cc(Nc2nc(N[C@@H](C)c3ccc(F)cc3)c(C#N)cc2F)n[nH]1	1.08 µM (active)	
CC1(C)CN(C(=O)c2ccc(-c3cccc4nc(NC(=O)C5CC5)nn34)cc2)C1	7.67 µM (active)	

Compound	Potency	activity change, negative = inhibition [%]
CCS(=O)(=O)N1CC(CC#N)(n2cc(-c3ncnc4[nH]ccc34)cn2)C1	1.31 µM (active)	
NC(=O)c1cnc2[nH]ccc2c1NC1C2CC3C[C@H]1CC(O)(C3)C2 (some centres undefined)	1.72 µM (active)	
Cc1cnc(Nc2ccc(CN3CCOCC3)cc2)nc1Nc1cccc(S(=O)(=O)NC(C)(C)C)c1	5.43 µM (active)	
Cc1cnc(Nc2ccc(OCCN3CCCC3)cc2)nc1Nc1cccc(S(=O)(=O)NC(C)(C)C)c1	3.56 µM (active)	
Cc1cc(Nc2cc(NC(=O)c3c(Cl)cccc3Cl)ccn2)nc(N)n1	2.16 µM (active)	
CC[C@@H]1CN(C(=O)NCC(F)(F)F)C[C@@H]1c1cnc2cnc3[nH]ccc3n12	0.33 µM (active)	
Fc1cc(-c2cccc3ncc(-c4cnn(C5CCNCC5)c4)nc23)cc(F)c1CN1CCOCC1	17.9 µM (active)	
CN(C)c1ccc(Nc2nc(N)n(C(=O)c3c(F)cccc3F)n2)cc1	6.58 µM (active)	
N#CC[C@H](C1CCCC1)n1cc(-c2ncnc3[nH]ccc23)cn1	0.861 µM (active)	
CNS(=O)(=O)CC1CCC(N(C)c2ncnc3[nH]ccc23)CC1 (centres undefined)	4.66 µM (active)	
CN1CCN(c2cccc(Nc3nc4c(-c5ccc(S(C)(=O)=O)cc5)cccn4n3)c2)CC1	3.06 µM (active)	
N#C/C(=C\c1ccc(O)c(O)c1)C(=O)NCc1ccccc1		-0.854
C=CC(=O)N1C[C@H](Nc2ncnc3[nH]ccc23)CC[C@@H]1C		-26.6
C[C@@H]1CCN(C(=O)CC#N)C[C@@H]1N(C)c1ncnc2[nH]ccc12	2.16 µM (active)	
CCS(=O)(=O)N1CCN(c2ccc(Nc3ncc(C(N)=O)c(NC4CC4)n3)cc2)CC1	0.93 µM (active)	
Cn1cc(Nc2nccc(N3C[C@H]4CC[C@@H](C3)N4C(=O)[C@@H]3CC3(F)F)n2)cn1	3.56 µM (active)	
Cc1cnc(Nc2ccc(N3CCN(C)CC3)cc2)nc1Nc1cccc(S(=O)(=O)NC(C)(C)C)c1	2.43 µM (active)	
C[C@@]12O[C@@H](C[C@]1(O)CO)n1c3ccccc3c3c4c(c5c6ccccc6n2c5c31)CNC4=O	0.415 µM (active)	
CCCS(=O)(=O)NC1CC(N(C)c2ncnc3[nH]ccc23)C1 (centres undefined)	3.7 µM (active)	
